Here are results for 34 molecules from the supplement of paper PMC11383364.

Where “and” joins values, the source holds several entries; their conditions need not be identical. Identical values can stand only once. ± gives the standard deviation of the averaged measurements.

This assay has as its system SUM149. In words: percent difference in area under dose-response curve of relative cell number, RPMI vs HPLM; higher = drug relatively more effective in HPLM than RPMI (negative = less effective in HPLM). The settings on record: treatment time: 72 h; dose range: 10-point, 1 nM to 20 µM; media compared: RPMI vs HPLM.
Turning to `Cc1ccc(S(=O)(=O)/C=C/C#N)cc1`, the “percent difference in area under dose-response curve” value (shortened to “percent difference in area”) was 0.814%.

Regarding `CCCCCCCC/C=C\CCCCCCCC(=O)NCCO` [Oleylethanolamide], the “percent difference in area” value is 2.18%.

For `CO[C@H]1C[C@@H]2CC[C@@H](C)[C@@](O)(O2)C(=O)C(=O)N2CCCC[C@H]2C(=O)O[C@H]([C@H](C)C[C@@H]2CC[C@@H](O)[C@H](OC)C2)CC(=O)[C@H](C)/C=C(\C)[C@@H](O)[C@@H](OC)C(=O)[C@H](C)C[C@H](C)/C=C/C=C/C=C/1C` [Rapamycin], the “percent difference in area” value came out at 12.8%.

On to `Cc1nc(N)sc1-c1ccnc(Nc2ccc(N3CCOCC3)cc2)n1`, for which the “percent difference in area” value is 11%.

Take `CC[C@@]1(O)C(=O)OCc2c1cc1n(c2=O)Cc2cc3c(CN(C)C)c(O)ccc3nc2-1` [Topotecan_HCl]: the “percent difference in area” value was -48.7%.

In the case of `C=CCNC1=C2C[C@@H](C)C[C@H](OC)[C@H](O)[C@@H](C)/C=C(\C)[C@H](OC(N)=O)[C@@H](OC)/C=C\C=C(/C)C(=O)NC(=CC1=O)C2=O`, the “percent difference in area” value is -27.6% and -16.3%.

As to `CC(C)(C)c1ccc(S(=O)(=O)NCc2ccc(C(=O)Nc3cccnc3)cc2)cc1`, the “percent difference in area” value was -12.4%.

For the molecule `O=C(O)c1ccc(-c2c[nH]c3ncc(-c4ccccc4)cc23)cc1C1CCCC1`, the “percent difference in area” value is -9.42%.

Turning to `COc1cc2c(cc1O)CC[C@@H]1[C@@H]2CC[C@]2(C)[C@@H](O)CC[C@@H]12` [2Methoxyestradiol], the “percent difference in area” value was -12%.

For `C#CC[C@H](c1nc2cc(Cl)ccc2c(=O)n1Nc1ccccc1)N(CCCN)C(=O)c1cccc(Cl)c1F`, the “percent difference in area” value was -7.78%.

For `Cc1cc(=O)oc2c(C=O)c(O)ccc12`, the “percent difference in area” value was found to be 5.18%.

With `Cc1c(C(=O)Nc2ccc(N3C[C@@H](C)O[C@@H](C)C3)nc2)cccc1-c1ccc(OC(F)(F)F)cc1`, the “percent difference in area” value is -7%.

`CO[C@@H](C(=O)N1Cc2[nH]nc(NC(=O)c3ccc(N4CCN(C)CC4)cc3)c2C1)c1ccccc1` [Danusertib]: the “percent difference in area” value was -17.3%.

For the molecule `O=C(NCCCNc1nc(Nc2cccc(NC(=O)N3CCCC3)c2)ncc1I)c1cccs1`, the “percent difference in area” value was -9.09%.

`O=C(O)c1ccc2cc(-c3ccc(O)c(C45CC6CC(CC(C6)C4)C5)c3)ccc2c1`: the “percent difference in area” value is -15%.

Take `Cc1cc(Nc2cc(N3CCN(C)CC3)nc(Sc3ccc(NC(=O)C4CC4)cc3)n2)n[nH]1`: the “percent difference in area” value is -14.9%.

Regarding `CN1CCN(CCOc2cc(OC3CCOCC3)c3c(Nc4c(Cl)ccc5c4OCO5)ncnc3c2)CC1` [Saracatinib], the “percent difference in area” value amounted to 14.3%.

Take `C=CC(=O)Nc1cccc(Nc2nc(Nc3ccc(NC4CN(CCF)C4)cc3OC)ncc2C(F)(F)F)c1`: the “percent difference in area” value came out at 10.4%.

Consider `CCCCc1nc2cc(/C=C/C(=O)NO)ccc2n1CCN(CC)CC`, for which the “percent difference in area” value worked out at 0.47%.

`S=c1[nH]cnc2nc[nH]c12` [Mercaptopurine]: the “percent difference in area” value is -43.4%.

For the molecule `Cn1cc(CNCC2CCN(c3ncc(C(=O)NO)cn3)CC2)c2ccccc21`, the “percent difference in area” value is -19.7%.

For the molecule `O=c1cc(-c2cccc3c2Sc2ccccc2S3)oc(N2CCOCC2)c1`, the “percent difference in area” value was determined as 4.24%.

In the case of `Nc1nc2c(c(=O)[nH]1)C[C@@H](CCc1ccc(C(=O)N[C@@H](CCC(=O)O)C(=O)O)cc1)CN2` [Lometrexol], the “percent difference in area” value was -68%.

For the molecule `Clc1ccc(C(c2ccccc2Cl)C(Cl)Cl)cc1` (centres undefined) [Mitotane], the “percent difference in area” value was -3.24%.

On to `CC(NC(=O)c1ccccc1/N=C/c1c(O)ccc2ccccc12)c1ccccc1` (centres undefined) [Sirtinol], for which the “percent difference in area” value is -4.04%.

As to `COc1cc(/C=C/C(=O)N2CCC=CC2=O)cc(OC)c1OC` [Piperlongumine], the “percent difference in area” value is -18.1%.

Take `CN(C)Cc1ccc(-c2nc3cccc4c3n2CCNC4=O)cc1`: the “percent difference in area” value is -5.91%.

As for `O=C(Nc1cccnc1)N1CCC(Cc2cccc(Oc3ccc(C(F)(F)F)cn3)c2)CC1`, the “percent difference in area” value was -4.77%.

Turning to `CC[C@]1(O)C[C@H]2CN(CCc3c([nH]c4ccccc34)[C@@](C(=O)OC)(c3cc4c(cc3OC)N(C=O)[C@H]3[C@@](O)(C(=O)OC)[C@H](OC(C)=O)[C@]5(CC)C=CCN6CC[C@]43[C@@H]65)C2)C1` [Vincristine], the “percent difference in area” value is -16.7%.

With `CNc1nc(-c2ccc3c(N)n[nH]c3c2)cc(N2C[C@@H](C(=O)NC3CCCCC3)CC[C@H]2C)n1`, the “percent difference in area” value is -4.83%.

With `OCCN(CCO)c1nc(N2CCCCC2)c2nc(N(CCO)CCO)nc(N3CCCCC3)c2n1` [Dipyridamole], the “percent difference in area” value is 2.66%.

Regarding `S=C(NCc1ccc2c(c1)OCO2)N1CCN(c2ncnc3c2oc2ccccc23)CC1` [Amuvatinib], the “percent difference in area” value worked out at 1.06%.

`CN(C)CCOc1ccc(-c2nc(-c3ccncc3)c(-c3ccc4c(c3)CC/C4=N\O)[nH]2)cc1`: the “percent difference in area” value was -4.32%.

Turning to `Nc1nc(F)nc2c1ncn2[C@@H]1O[C@H](CO)[C@@H](O)[C@@H]1O` [Fludarabine], the “percent difference in area” value was -2.56 ± 3.2%.
